An excerpt weighted towards active compounds, which were near 2.4% of everything screened.
POLK inh: DNA polymerase kappa (human) inhibition. Potency, µM (top dose mostly 107 µM), for inactives: at the top dose activity, negative = inhibition, usual class: inhibitors. purified Pol kappa, fluorescent DNA synthesis assay, 10 min. Q9UBT6. 0.53% of 400,000 active; further: on the % scale 0 is the no-effect control and ±100 the full control effect
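Fluorescent qHTS in 1536-well format: enzyme (10 nM) and compound sat 15 min at room temperature before 50 nM substrate (final) was added. Signal taken at 0 and 10 min; no-enzyme buffer wells were negative controls.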
FEN1 inh: blocks human flap endonuclease 1; P39748; Recombinant FEN1 flap cleavage, fluorescence, 15 min; Potency, µM (doses to about 114 µM), inactives show top-dose activity change, negative = inhibition, actives largely listed as inhibitors; 0.35% of 390,000 active; AID 588795; further: on the % scale 0 is the no-effect control and ±100 the full control effect; nearly all actives have a fitted effect of over 65% in size
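Read-out was taken twice, immediately and after 15 min, following addition of 50 nM substrate to 10 nM FEN1 that had sat with test compound for 15 min at room temperature. Curves came from a four-parameter Hill model.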
POLH inh: inhibitors of human DNA polymerase eta | recombinant Pol eta, fluorescent DNA replication assay | Potency, µM (series often up to 114 µM), for inactives: at the top dose activity change, negative = inhibition, most hits filed as inhibitors | 1.2% of 390,000 active | AID 588591; further: on the % scale 0 is the no-effect control and ±100 the full control effect
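Pol eta at 10 nM preincubated with compounds 15 min at room temperature; reaction started with fluorescent substrate (50 nM final) and read kinetically at 0 and 10 min.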
WRN inhibitor: WRN helicase (human) inhibition; WRN helicase unwinding, fluorescent forked duplex, kinetic; Potency, µM (doses to about 114 µM), for inactives: at the top dose activity change, negative = inhibition, hits mostly inhibitors; 0.46% of 360,000 active; further: on the % scale 0 is the no-effect control and ±100 the full control effect; nearly all actives have a fitted effect of over 55% in size
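WRN at 20 nM final preincubated with compound 15 min at room temperature; reaction started with 100 nM fluorophore/quencher forked duplex oligonucleotide and 2 mM ATP final. Unwinding followed kinetically by red fluorescence (ex 525, em 598 nm).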
POLB inh: DNA polymerase beta (human) inhibition | P06746 | Pol beta primer extension/strand displacement, fluorescence kinetic | Potency, µM (series often up to 114 µM), without a hit: at the top dose activity change, negative = inhibition, actives largely listed as inhibitors | 1.3% of 340,000 active; further: on the % scale 0 is the no-effect control and ±100 the full control effect
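Human Pol beta at 10 nM; strand-displacement substrate 50 nM final. Compound exposure 15 min at room temperature before start, reaction 10 min at room temperature.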
Pol iota inh: inhibitors of human DNA polymerase iota; Q9UNA4; Pol iota fluorescent replication assay, 10 min; Potency, µM (titrated, usually from 115 µM), without a hit: top-dose activity, negative = inhibition, usual class: inhibitors; 1% of 390,000 active; AID 588590
Target sequence (Q9UNA4 whole entry, looked up): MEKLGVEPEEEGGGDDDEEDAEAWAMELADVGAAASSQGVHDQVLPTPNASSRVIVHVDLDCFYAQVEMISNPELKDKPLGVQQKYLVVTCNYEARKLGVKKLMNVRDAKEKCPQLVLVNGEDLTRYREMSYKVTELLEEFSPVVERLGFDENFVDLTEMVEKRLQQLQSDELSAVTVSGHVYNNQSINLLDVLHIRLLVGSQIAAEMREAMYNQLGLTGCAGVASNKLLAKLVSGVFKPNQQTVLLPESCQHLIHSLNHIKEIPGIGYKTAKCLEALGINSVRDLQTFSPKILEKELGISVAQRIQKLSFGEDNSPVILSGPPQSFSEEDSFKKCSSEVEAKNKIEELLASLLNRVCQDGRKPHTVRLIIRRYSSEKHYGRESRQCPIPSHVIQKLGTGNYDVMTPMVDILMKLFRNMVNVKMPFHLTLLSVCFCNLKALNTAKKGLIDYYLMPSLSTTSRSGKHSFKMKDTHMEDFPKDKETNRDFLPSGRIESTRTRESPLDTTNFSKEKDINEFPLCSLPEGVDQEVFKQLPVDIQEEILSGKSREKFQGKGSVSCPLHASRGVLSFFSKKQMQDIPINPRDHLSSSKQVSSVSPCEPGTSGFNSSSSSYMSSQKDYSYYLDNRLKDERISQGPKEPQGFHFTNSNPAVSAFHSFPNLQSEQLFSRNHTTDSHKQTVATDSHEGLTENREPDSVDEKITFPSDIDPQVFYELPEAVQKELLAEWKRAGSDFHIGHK
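Fluorescent replication assay read twice, at 0 min and 10 min after adding 50 nM (final) substrate. Enzyme (10 nM) and compounds were first incubated 15 min at room temperature; enzyme-free buffer wells were negative controls.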
The depositor's hits bear a star; ? = inconclusive; nt = not tested or not shown; ! = repeats disagree; [ ] = another dose, or the depositor's remark. The call rests on the fitted dose curve; in most records, active means well fitted curve in the direction sought with a large enough effect; inconclusive means small, poorly fitted or top-dose-only effect, or another doubt; inactive means no such curve, though single readings can be large; an effect the other way counts as inactive or inconclusive. Potency means the concentration at half of the fitted maximal effect.

SMILES	POLK inh	FEN1 inh	POLH inh	WRN inhibitor	POLB inh	Pol iota inh
CCCCOC(=O)c1ccc(NC(=O)CSc2nc3c(c(=O)[nH]2)CCCC3)cc1	5%	-4%	nt	nt	2%	24%
Cc1ccn2c(=O)nc(SCC(=O)NC3CCCCC3)nc2c1	4%	-9%	-6%	5%	nt	28%
CCOc1ccccc1/C=C\c1nc(O)c([N+](=O)[O-])c(=O)[nH]1	-16%	0%	?	-22%[57.1 µM]	-10%	-17%
O=C(O)C1CC(c2ccc(F)cc2)=NO1 (stereo not drawn)	-11%	-2%	-2%	-6%	7.9µM*	-3%
NC1=NC(=O)/C(=C/c2cn(CCC(=O)O)nc2-c2ccc(F)cc2)S1	-16%	-15%	?	-21%	24%	7%
Cc1c(C(=O)O)oc2c1-c1nn(Cc3ccc(Cl)cc3)cc1CC2	-34%	-11%	nt	nt	25µM*	?
O=[N+]([O-])c1ccc(O)c(Nc2ncnc3ccccc23)c1	-11%	-4%	?	5%	28µM*	-19%
O=C(Cn1ncn2nc(-c3cccs3)cc2c1=O)NCc1ccccc1Cl	-18%	15%	-12%	nt	2%	-27%
Cc1[nH]n(C(N)=S)c(=O)c1N=Nc1ccc([N+](=O)[O-])cc1Cl	-14%	2%	-24%	-18%	29%	40µM*
Cc1ccc(NC(=O)CSc2nc(-c3ccco3)nc3cc(=O)[nH]n23)cc1	-26%	-14%	-8%	nt	50µM*	?
COc1cccc(CN2C(=O)c3ccccc3Sc3ccc(C(=O)NCc4ccccc4)cc32)c1	4%	-6%	-22%	nt	10%	3%
CCN(CC)C(=O)/C(C#N)=C/c1cc(O)c(O)c([N+](=O)[O-])c1	6.7µM*	nt	nt	nt	nt	nt
COc1ccc(C(=O)Nc2ccccc2-c2nc3ccccc3s2)c(OC)c1	-8%[60.1 µM]	0%	-22%	nt	-14%	2%
O=C(Nc1ccc2c(c1)CCC2)C1COc2ccccc2O1 (stereo not drawn)	-7%	0%	-6%	-8%	18µM*	?
CC[n+]1cccc(Br)c1	-3%	-10%	nt	nt	nt	3%
O=C(NCc1ccco1)c1ccc(S(=O)(=O)N2CCOCC2)cc1	?	-1%	?	-10%[57.1 µM]	35µM*	16µM*
C=CCn1c(=O)c(CCC(=O)Nc2ccc(N3CCOCC3)cc2)nc2cc(C(F)(F)F)ccc21	?	-3%	79µM*	0%[11.6 µM]	6%	?
O=C(NCc1cccnc1)c1ccc(-c2cc3ccccc3oc2=O)cc1	-19%	4%	-7%	2%[11.6 µM]	?	79µM*
Cc1cccc2nc(Cn3c(=O)n(CCCC(=O)NCc4ccco4)c(=O)c4ccccc43)cc(=O)n12	0%	-9%	?	?	22µM*	?
CCCOc1ccc(C(C)=O)cc1CSCCC#N	-6%	10%	-15%	-2%	-3%	16%
COc1ccc(NC(=O)Cn2cc(C(=O)c3ccccc3OC)c(=O)c3ccc(C)nc32)cc1OC	17%	-5%	-11%	nt	19%	18%
CNC(=O)CSc1nnc(NC(=O)Nc2ccccc2)s1	0%[60.1 µM]	7%	-14%	nt	18%	25%
COc1ccc2oc(C(=O)OCC(=O)NCc3ccco3)c(C)c2c1	-26%	0%	50µM*	-13%	nt	?
CN(C)c1ccc(N=Nc2ccc(S(=O)(=O)O)cc2)cc1	-16%	3%	nt	nt	nt	1%
